System: Vero E6 infected with SARS-CoV-2
Assay: inhibition of SARS-CoV-2 cytopathic effect; higher = more antiviral protection, active = above 15
Conditions: 48 h

Measured: inhibition of SARS-CoV-2 cytopathic effect

O=P(O)(O)CN(CCN(CP(=O)(O)O)CP(=O)(O)O)CP(=O)(O)O
inactive: 1 nM -3.44% | 8.33 nM 0.56% | 100 nM -0.33% | 833.33 nM 2.43% | 10000 nM -1.39%

O=C(/C=C/c1cccnc1)NCCCCC1CCN(C(=O)c2ccccc2)CC1
inactive: 1 nM 3.22% | 8.33 nM -5.64% | 100 nM -20.3% | 833.33 nM -24.1% | 10000 nM -24.5%

C[C@]12CCC(=O)C=C1CC[C@@H]1[C@@H]2CC[C@@]2(C)[C@H]1CC[C@]2(O)C(=O)CO [cortodoxone]
inactive: 1 nM -0.53% | 8.33 nM -0.71% | 100 nM 1.21% | 833.33 nM 0.07% | 10000 nM -1.41%

O=C(O)c1cccnc1 [niacin]
inactive: 1 nM 1.07% | 8.33 nM 0.1% | 100 nM 0.52% | 833.33 nM 0.71% | 10000 nM 4.53%

CCOc1c(N2CCOCC2)cnn(C)c1=O [emorfazone]
inactive: 1 nM -7.19% | 8.33 nM -6.29% | 100 nM -2.95% | 833.33 nM -0.94% | 10000 nM 0.67%

O=C(Nc1cccc(C(F)(F)F)c1)Nc1cc(S(=O)(=O)NC2CC2)ccc1-c1ccsc1
inactive: 1 nM -0.22% | 8.33 nM -0.85% | 100 nM 0.27% | 833.33 nM 0.38% | 10000 nM 0.46%

O=C(OOC(=O)c1ccccc1)c1ccccc1 [benzoyl-peroxide]
inactive: 1 nM 2.98% | 8.33 nM 2.38% | 100 nM -1.92% | 833.33 nM -1.86% | 10000 nM -0.05%

COc1ccc(CNCc2cccc3ccccc23)cc1
inactive: 1 nM -2.74% | 8.33 nM -2.35% | 100 nM -0.58% | 833.33 nM -2.06% | 10000 nM -0.83%

CCn1nc(C2CCN(C(=O)CCO)CC2)nc1-c1cnc(N)c(-c2nnc(C(C)(C)C)o2)n1
inactive: 1 nM -2.84% | 8.33 nM 1.6% | 100 nM 1.87% | 833.33 nM -2.41% | 10000 nM -1.94%

CCCCc1ccc(C(N)=O)nc1 [bupicomide]
inactive: 1 nM 2.98% | 8.33 nM 0.4% | 100 nM -0.52% | 833.33 nM -0.04% | 10000 nM 3.08%

C/C(=C(\CCOP(=O)(O)O)SC(=O)c1ccccc1)N(C=O)Cc1cnc(C)nc1N [benfotiamine]
inactive: 1 nM 0.45% | 8.33 nM 2.17% | 100 nM 2.51% | 833.33 nM 1.61% | 10000 nM 0.69%

O.O.O.O.O=C([O-])CC(O)(CC(=O)[O-])C(=O)[O-].[Li+].[Li+].[Li+] [lithium-citrate]
inactive: 1 nM 0.34% | 8.33 nM -0.51% | 100 nM -1.43% | 833.33 nM 1.38% | 10000 nM 1.33%

Cc1cn2nc([C@@H]3CCCCN3C(=O)c3cc(Cl)ccc3NS(C)(=O)=O)cc2nc1N1CC[C@H](N)C1 [presatovir]
inactive: 1 nM 2.31% | 8.33 nM 0.48% | 100 nM -1.98% | 833.33 nM -1.96% | 10000 nM -4.09%

O=C(CCCCCCCn1cc(-c2cccnc2)nn1)Nc1ccccc1-c1ccccc1
inactive: 1 nM 0.38% | 8.33 nM -1.7% | 100 nM -14.1% | 833.33 nM -14.7% | 10000 nM -12.8%

CN[C@H](CNC(=O)N1CCC[C@@H]([C@@H](OCCNC(=O)OC)c2cccc(Cl)c2)C1)C[C@H]1CCCOC1
inactive: 1 nM 1.34% | 8.33 nM -1.3% | 100 nM 1.14% | 833.33 nM -0.1% | 10000 nM 3.16%

CC(Cc1ccc(O)cc1)NCC(O)c1cc(O)cc(O)c1 (stereo not given) [fenoterol]
inactive: 1 nM 2.01% | 8.33 nM 0.82% | 100 nM 2.19% | 833.33 nM 2.52% | 10000 nM 0.86%

CC1=C(C(=O)OC(C)C)C(c2cccc([N+](=O)[O-])c2)C(C(=O)OC2CN(C(c3ccccc3)c3ccccc3)C2)=C(N)N1 (stereo not given) [azelnidipine]
inactive: 1 nM 3.44% | 8.33 nM 1.14% | 100 nM -0.26% | 833.33 nM 0.91% | 10000 nM -6.87%

CCN(CC)CCCC(C)Nc1c2ccc(Cl)cc2nc2ccc(OC)cc12 (stereo not given) [mepacrine]
inactive: 1 nM 3.59% | 8.33 nM 0.39% | 100 nM 5.65% | 833.33 nM 5.16% | 10000 nM -17.4%

Cn1nc(C(C)(C)C)cc1C(=O)N[C@@H](Cc1cccc(Cl)c1)C(=O)NCC#N [cathepsin-inhibitor-1]
inactive: 1 nM 0.51% | 8.33 nM 1.86% | 100 nM -0.47% | 833.33 nM -5.37% | 10000 nM -1.36%

FC(F)(F)c1ccc(/C=C/c2nc(COc3ccc(CCCCn4ccnn4)cc3)co2)cc1 [mubritinib]
inactive: 1 nM 2.13% | 8.33 nM 1.62% | 100 nM 2.58% | 833.33 nM 3.2% | 10000 nM 1.47%

C[C@@H](C1=C(CCN(C)C)Cc2ccccc21)c1ccccn1 (racemic) [dimetindene]
inactive: 1 nM -0.06% | 8.33 nM 0.69% | 100 nM 0.085% | 833.33 nM 1.68% | 10000 nM 1.16%

COc1cc2c(cc1OC)CN(C(=O)[C@@H](NCc1ccncc1)C(C)(C)C)CC2
inactive: 1 nM 2.06% | 8.33 nM 3.28% | 100 nM 2.93% | 833.33 nM 1.04% | 10000 nM 1.19%

C[C@](N)(Cc1ccc(O)cc1)C(=O)O [metirosine]
inactive: 1 nM 2.52% | 8.33 nM 2.13% | 100 nM 7.36% | 833.33 nM 2.34% | 10000 nM 2.26%

COc1cc2nc(N3CCN(C(=O)C4CCCO4)CC3)nc(N)c2cc1OC (stereo not given) [terazosin]
inactive: 1 nM 1.36% | 8.33 nM -0.59% | 100 nM -1.51% | 833.33 nM -0.05% | 10000 nM 1.35%

OC[C@H]1O[C@@H](Oc2cc3c(O)cc(O)cc3[o+]c2-c2ccc(O)c(O)c2)[C@H](O)[C@@H](O)[C@@H]1O [kuromanin]
inactive: 1 nM -0.56% | 8.33 nM 0.72% | 100 nM -0.34% | 833.33 nM -2.36% | 10000 nM -4.26%

CC(C)c1cnn2c(NCc3ccccc3)cc(NCCCCCCN)nc12
inactive: 1 nM 2.49% | 8.33 nM -1.33% | 100 nM -2.16% | 833.33 nM 1.83% | 10000 nM -12.8%

O=C(O)COc1ccc(OCCNC[C@H](O)COc2ccccc2)cc1
inactive: 1 nM -0.61% | 8.33 nM -0.47% | 100 nM -1.08% | 833.33 nM 0.26% | 10000 nM 1.07%

Cn1c(=O)n(-c2ccc(C(C)(C)C#N)cc2)c2c3cc(-c4cnc5ccccc5c4)ccc3ncc21
inactive: 1 nM 1.43% | 8.33 nM -0.22% | 100 nM 0.93% | 833.33 nM -5.08% | 10000 nM -5.4%

Nc1nccc2c1ncn2[C@@H]1O[C@H](CO)[C@@H](O)[C@@H]1O [3-deazaadenosine]
inactive: 1 nM -0.84% | 8.33 nM -2% | 100 nM -2.27% | 833.33 nM -0.63% | 10000 nM -2.6%

CC(C)NCCN(C(C)C)S(=O)(=O)c1ccc(Cl)cc1Cl
inactive: 1 nM 1.45% | 8.33 nM -1.25% | 100 nM 0.74% | 833.33 nM -2.09% | 10000 nM -5.49%

Cc1cccc(Nc2ccccc2C(=O)O)c1C [mefenamic-acid]
inactive: 1 nM -0.88% | 8.33 nM 1.67% | 100 nM 1.5% | 833.33 nM -1.03% | 10000 nM -0.56%

c1cc(OCCN2CCCCC2)cc(-c2n[nH]c3ccc(-c4nnc[nH]4)cc23)c1
inactive: 1 nM -0.48% | 8.33 nM -0.97% | 100 nM -0.96% | 833.33 nM 3.62% | 10000 nM 3.74%

Cc1cc(-c2nc(-c3ccc(OC(F)(F)F)cc3)no2)nn1Cc1ccnc(N2CCN(C3CC3)CC2)c1
inactive: 1 nM 0.33% | 8.33 nM -2.02% | 100 nM -12.6% | 833.33 nM 0.7% | 10000 nM -8.83%

CC[C@]1(O)C[C@@H]2CN(CCc3c([nH]c4ccccc34)[C@@](C(=O)OC)(c3cc4c(cc3OC)N(C)[C@H]3[C@@](O)(C(N)=O)[C@H](O)[C@]5(CC)C=CCN6CC[C@]43[C@@H]65)C2)C1 [vindesine]
inactive: 1 nM 0.4% | 8.33 nM 0.16% | 100 nM -1.63% | 833.33 nM 0.62% | 10000 nM -2.18%

C[C@]12C=CC(=O)N[C@@H]1CC[C@@H]1[C@@H]2CC[C@]2(C)[C@@H](C(=O)Nc3cc(C(F)(F)F)ccc3C(F)(F)F)CC[C@@H]12 [dutasteride]
inactive: 1 nM -4.2% | 8.33 nM -3.31% | 100 nM 1.66% | 833.33 nM -2.35% | 10000 nM -7.18%

CCCCC#Cc1nc(NC)c2ncn([C@@H]3O[C@H](CO)[C@@H](O)[C@H]3O)c2n1
inactive: 1 nM -0.9% | 8.33 nM -1.35% | 100 nM 0.37% | 833.33 nM -1.59% | 10000 nM -0.62%

CC(C)C[C@H](NC(=O)CNC(=O)[C@H](Cc1ccc(O)cc1)NC(=O)[C@H](CO)NC(=O)[C@H](Cc1c[nH]c2ccccc12)NC(=O)[C@H](Cc1cnc[nH]1)NC(=O)[C@@H]1CCC(=O)N1)C(=O)N[C@@H](CCCNC(=N)N)C(=O)N1CCC[C@H]1C(=O)NCC(N)=O [gonadorelin]
inactive: 1 nM -1.95% | 8.33 nM -2.66% | 100 nM 0.47% | 833.33 nM -1.19% | 10000 nM 1.93%

CC(C)OC(=O)OCOP(=O)(CO[C@H](C)Cn1cnc2c(N)ncnc21)OCOC(=O)OC(C)C [tenofovir-disoproxil]
inactive: 1 nM 0.65% | 8.33 nM -1.58% | 100 nM 3.17% | 833.33 nM -4% | 10000 nM -9.11%

Source: the supplement of paper PMC13380429
